Sampled rows, rich in hits. Any-hit rate of the full collection: about 2.6%.
EWS-Fli block = blocks EWS/Fli oncoprotein-driven transcription; A673 NR0B1-luciferase reporter, viability-normalised; actives 0.67% (n = 350,000); inhibition, % at 12.6 µM;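 active = mean inhibition of at least 50% after viability correction, with every replicate also passing that limit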;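 note: firefly luciferase signal divided by Alamar Blue viability fluorescence both relative to DMSO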
CF NFkB inh = cystic fibrosis NF-kB activation inhibition; AID 588850; actives 0.86% (n = 360,000); KKLEB NF-kB-GFP reporter, PAF-induced, GFP fluorescence overnight; inhibition, % at 5 µM;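 active = at least 50% inhibition at 5 µM, scaled per plate between neutral and stimulator controls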;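 note: PAF is a Pseudomonas aeruginosa culture filtrate used as stimulus; plate controls were PAF-stimulated DMSO wells for no effect and unstimulated DMSO wells for full effect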
LGR2 antag = Drosophila LGR2 receptor signaling inhibition; HEK293 LGR2, CRE-luciferase, bursicon-stimulated, 4 h; inhibition, % at 9.99 µM; actives 0.35% (n = 380,000);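 active = drop in luminescence signal, shown as inhibition above about 50% in the replicate tests, limit read from the data, passing the limit was not always enough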;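 note: agonist challenge used bursicon conditioned medium at about half maximal strength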
TWEAK-Fn14 inh = TWEAK-Fn14 signaling inhibition | TWEAK-stimulated Fn14 reporter cells, luciferase luminescence, 8 h | actives 2% (n = 360,000) | inhibition, % at 10 µM; in the data active = inhibition above about 50%
TROY NFkB inh = inhibitors of TROY-dependent NF-kB signaling | inhibition, % at 10 µM | Q293 LMP1-TROYcd NF-kB luciferase reporter, 4 h | actives 0.98% (n = 360,000) | AID 1347056;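 active = compounds whose plate-normalised and pattern-corrected inhibition of the luciferase reporter signal at the single screening dose is 50% or more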
KKLEB tox = reduces viability of KKLEB cystic fibrosis airway cells; activity change (cytotoxicity), % at 5 µM; KKLEB CF airway cells viability, ATPlite luminescence, overnight; active compounds read low; cells stimulated with P. aeruginosa culture filtrate; AID 602141; actives 0.36% (n = 360,000);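 active = corrected activity change at or below -50% at 5 µM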
DNA binder FP = binds DNA displacing acridine orange; salmon sperm DNA acridine orange fluorescence polarization; AC35, µM (series often up to 68 µM), inactives show at the highest dose activity change, negative = DNA binding; shares compounds with EWS-Fli block; actives 2% (n = 640);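 active = fitted curve reaches a 35% signal fall AC35 below twice the sample's top valid tested dose, actives reach about 48 µM in these data; inactive = the rest, including activity in the rising direction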;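 note: lower polarization ratio signals compound binding to DNA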
Active calls of the source: *; · = no result shown; ! = a repeat was not active.

SMILES	EWS-Fli block	CF NFkB inh	LGR2 antag	TWEAK-Fn14 inh	TROY NFkB inh	KKLEB tox	DNA binder FP
COc1cc(/C=N/NC(N)=S)ccc1OC(=O)c1ccc(C)cc1	·	-3	·	8	9	6	·
COC(=O)[C@H]1[C@H](CO)[C@H]2Cn3c(ccc(-c4ccc(F)cc4)c3=O)[C@H]2N1Cc1ccccn1	-3	·	-12	·	·	·	·
C[C@H]1CN([C@@H](C)CO)C(=O)c2cc(NS(=O)(=O)c3ccc(Cl)cc3)ccc2O[C@H]1CN(C)Cc1ccc(Cl)c(Cl)c1	61*	·	15	·	·	·	-18%
O=C(Nc1nc(-c2ccc(S(=O)(=O)N3CCCCCC3)cc2)cs1)c1cccs1	·	-16	·	39	17	-13	·
C[C@@H]1CCCCO[C@H](CN(C)C(=O)C2CCCCC2)[C@@H](C)CN([C@H](C)CO)C(=O)c2cc(NC(=O)Cc3ccccc3)ccc2O1	-11	·	23	·	·	·	·
C[C@@H]1CN([C@H](C)CO)C(=O)c2cc(NC(=O)c3ccccc3)ccc2O[C@@H](C)CCCCO[C@H]1CN(C)C(=O)Nc1cccc2ccccc12	69*	·	27	·	·	·	-8%
CN(C)C(=O)C[C@H]1CC[C@@H]2[C@H](COC[C@@H](O)CN2S(=O)(=O)c2ccccc2)O1	·	·	2	·	·	·	·
Cc1ccc(C2C(C#N)=C(N)Oc3cc(N)ccc32)cc1 (stereo unspecified)	1	13	3	15	0	2	·
C[C@H](CO)N1C[C@H](C)[C@H](CN(C)CC2CCCCC2)Oc2ccc(NC(=O)Nc3cccc4ccccc34)cc2C1=O	62*	·	6	·	·	·	-9%
Cc1cc(-c2nc3ccccc3s2)ccc1N	61*	-32	54*	83*	32	-29	-11%
CCN(CC)CCNC(=O)c1cn(CC)c2cc(N3CCN(C(=O)c4ccco4)CC3)c(F)cc2c1=O	5	-4	-4	-8	12	5	·
CCc1ccc([C@@H]2CC=C(C(=O)O)[C@H](c3ccccc3)N2S(=O)(=O)c2ccc(C)cc2)cc1	-3	25	-8	8	23	9	·
CCOc1ccccc1CNC(=O)c1ccc(Sc2ccc(Cl)cc2)c(NC(C)=O)c1	80*	12	-5	-10	18	-15	5%
Cc1cccc(-c2nnc(-c3cccc4ccccc34)o2)c1	-4	-7	-25	-18	-65	-7	·
N#CC(=C1C=CC(=NO)C(Cl)=C1)c1ccccc1	51*	50*	3	26	25	-6	-2%
COc1ccc(NC(=O)Nc2ccc3c(c2)C(=O)N([C@@H](C)CO)C[C@@H](C)[C@@H](CN(C)S(=O)(=O)c2ccc(F)cc2)O3)cc1	8	·	5	·	·	·	·
CCC(=O)N1C[C@@H](C)[C@@H](OC)CN(C)C(=O)c2ccc(NC(=O)CC(F)(F)F)cc2OC[C@H]1C	9	·	4	·	·	·	·
COc1ccc(S(=O)(=O)Nc2ccc3c(c2)C(=O)N([C@@H](C)CO)C[C@@H](C)[C@@H](CN(C)C)O3)cc1	-10	·	4	·	·	·	·
CN(C)c1ccc(C=c2c3ccccc3n3c2c2c([n+]3C)CCCC2)cc1	53*	-139	32*	63*	48	7	6.5µM*
O=C(Nc1cccc(Oc2ccc3c(c2)C(=O)NC3=O)c1)c1cccs1	74*	1	17	-12	14	1	-6%
Cc1ccccc1NC(=O)c1ccc(F)c(S(=O)(=O)N2CCN(c3ccccn3)CC2)c1	18	-8	2	34	16	13	·
CN1CCN(C(=O)C[C@H]2C=C[C@@H](NC(=O)Nc3ccccc3F)[C@H](CO)O2)CC1	-11	·	1	·	·	·	·
Oc1[nH]c2ccc(Br)cc2c1N=NC(=S)N1CCOCC1	57*	32	-2	105*	49	0	-3%
COc1ccc(N2C(=O)CC(Cc3ccccc3)C2=O)cc1 (stereo unspecified)	·	5	·	-8	-11	-6	·
Cc1ccc(F)cc1N=Cc1c(O)c2ccccc2oc1=O	·	22	·	19	39	-8	·
SMILES	EWS-Fli block	CF NFkB inh	LGR2 antag	TWEAK-Fn14 inh	TROY NFkB inh	KKLEB tox	DNA binder FP
CCCCOc1ccc(NC(=O)C(=O)NCCCn2ccnc2)cc1	78*	-3	5	-8	-6	-3	-7%
Cc1sc2ncnc(N/N=C/c3cccc(O)c3)c2c1C	·	-2	-34	-4	-42	-3	·
CCNC(=O)c1cc2c(c(-c3cccc(-c4cccnc4)c3)n1)[C@@H](CCO)N(S(C)(=O)=O)C2	12	·	·	·	·	·	·
C=C1C(=O)[C@@]23[C@H](O)C[C@@H]4C(C)(C)CC[C@H](O)[C@@]4(C)[C@@H]2CC[C@@H]1[C@H]3O	60*	95*	59*	95*	28	-32	-9%
COc1ccc2nc(-c3ccc(F)cc3)sc2c1	55*	-8	92*	75*	39	-15	-4%
CO[C@H]1CN(C)C(=O)c2cc(NC(=O)c3ccccc3)ccc2OC[C@H](C)N(C(C)=O)C[C@@H]1C	0	·	1	·	·	·	·
COc1cc(/C=N/NS(=O)(=O)c2ccc(C)cc2)ccc1OCc1cccc(C(=O)O)c1	79*	-4	80*	-31	-30	-6	-9%
COC(=O)C(NS(=O)(=O)c1ccc(C)cc1)c1ccccc1 (stereo unspecified)	7	4	10	-1	1	-14	·
O=C(Nc1ccc2c(c1)OCO2)N1C[C@@H]2N[C@H](C1)C2c1ccc(C=Cc2ccccc2)cc1 (stereo partly specified)	65*!	·	16	·	·	·	-5%
CCN1/C(=C/C(C)=C/c2sc3ccccc3[n+]2CC)Sc2ccccc21	78*!	6	110*!	82*	33	-43	2.2µM*
C[C@H]1CN([C@@H](C)CO)C(=O)c2cccc(NC(=O)CCCCCC(=O)Nc3ccccc3N)c2O[C@@H]1CN(C)Cc1ccc2c(c1)OCO2	57*	·	3	·	·	·	11%
C[C@H](CO)N1C[C@H](C)[C@@H](CN(C)Cc2ccc(C(F)(F)F)cc2)OCCCC[C@H](C)Oc2ccc(NS(=O)(=O)c3ccc(F)cc3)cc2C1=O	56*	·	-13	·	·	·	-4%
CC1=NN(c2ccccc2)C(=O)/C1=C\C=C\c1ccccc1	64*	-2	28	94*	49	7	7%
c1cc(-c2ccc(C3[C@H]4CNC[C@@H]3N4Cc3nccs3)cc2)ccn1 (stereo partly specified)	-2	·	4	·	·	·	·
COc1cc(/C=N/NS(=O)(=O)c2ccc3ccccc3c2)ccc1OCc1ccc(C(=O)O)cc1	69*	2	82*	-38	-35	-6	10%
Cc1noc(C)c1NC(=O)Nc1ccc2c(c1)CC(=O)N([C@H](C)CO)C[C@@H](C)[C@@H](CN(C)Cc1ccc(Cl)c(Cl)c1)O2	61*	·	-7	·	·	·	0%
COc1ccc(NC(=O)N(C)C[C@H]2Oc3c(NC(=O)C4CCOCC4)cccc3C(=O)N([C@H](C)CO)C[C@H]2C)cc1	0	·	8	·	·	·	·

Screens from PubChem BioAssay.
